Results reported in publication PMC7862700, “An all-to-all approach to the identification of sequence-specific readers for epigenetic DNA modifications on cytosine”.

Key:
Experiment in all cases: DAPPL (digital affinity profiling via proximity ligation, sequencing); 10 mM Tris-HCl pH 7.5, 50 mM NaCl, 1 mM DTT, 4% glycerol, room temperature, 30 min; GST-TFs on glutathione beads, 16-mer random dsDNA library, 0.1% formaldehyde crosslink after washing; high values mean tight binding
[1] = target: T1, FLI1 (Homo sapiens, UniProt Q01543 1-452); settings: protein: recombinant; tags: N-terminal GST; dsDNA, one strand shown
T1 sequence: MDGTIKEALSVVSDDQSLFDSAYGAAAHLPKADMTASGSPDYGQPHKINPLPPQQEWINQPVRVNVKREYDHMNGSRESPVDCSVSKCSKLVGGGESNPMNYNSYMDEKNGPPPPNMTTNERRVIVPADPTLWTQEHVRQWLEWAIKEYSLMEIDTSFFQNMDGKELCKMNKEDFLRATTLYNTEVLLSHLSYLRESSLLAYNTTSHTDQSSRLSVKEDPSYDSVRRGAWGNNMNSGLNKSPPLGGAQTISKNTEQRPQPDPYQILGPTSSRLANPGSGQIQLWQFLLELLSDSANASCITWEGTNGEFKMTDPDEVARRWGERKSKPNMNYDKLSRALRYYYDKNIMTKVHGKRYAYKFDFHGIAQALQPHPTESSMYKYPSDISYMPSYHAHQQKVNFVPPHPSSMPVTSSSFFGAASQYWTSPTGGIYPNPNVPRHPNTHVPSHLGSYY
How it was run: (§1)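 Pools were built from human transcription factors expressed in yeast as GST fusions, captured on glutathione beads and DNA-barcoded, along with a tag-only sample. Incubation with 200 nmole of a 16-mer random double-stranded DNA library lasted 30 min at room temperature in Tris/NaCl/DTT/glycerol buffer, and was followed by washing, 0.1% formaldehyde crosslinking, proximity ligation, PCR amplification and Illumina NextSeq500 sequencing. Binding signal is the quotient of each hexamer's read frequency for a factor and its frequency for the tag-only sample.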

[2] = target: T2, ELK1 (Homo sapiens, UniProt P19419 1-428); settings: protein: recombinant; tags: N-terminal GST; dsDNA, one strand shown
T2 sequence: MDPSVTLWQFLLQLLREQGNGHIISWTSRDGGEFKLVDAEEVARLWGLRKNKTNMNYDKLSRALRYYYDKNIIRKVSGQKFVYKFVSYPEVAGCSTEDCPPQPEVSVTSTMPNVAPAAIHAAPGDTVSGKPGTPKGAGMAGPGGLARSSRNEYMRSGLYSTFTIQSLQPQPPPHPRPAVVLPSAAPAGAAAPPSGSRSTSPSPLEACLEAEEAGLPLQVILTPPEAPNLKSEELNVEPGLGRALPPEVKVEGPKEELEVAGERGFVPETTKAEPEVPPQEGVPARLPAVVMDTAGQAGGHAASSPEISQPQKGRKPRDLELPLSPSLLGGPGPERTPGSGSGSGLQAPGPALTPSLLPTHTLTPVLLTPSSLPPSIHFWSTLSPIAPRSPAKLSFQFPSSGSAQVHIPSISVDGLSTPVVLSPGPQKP
How it was run: as §1

[3] = target: T3, GABPA (Homo sapiens, UniProt Q06546 1-454); settings: protein: recombinant; tags: N-terminal GST; dsDNA, one strand shown
T3 sequence: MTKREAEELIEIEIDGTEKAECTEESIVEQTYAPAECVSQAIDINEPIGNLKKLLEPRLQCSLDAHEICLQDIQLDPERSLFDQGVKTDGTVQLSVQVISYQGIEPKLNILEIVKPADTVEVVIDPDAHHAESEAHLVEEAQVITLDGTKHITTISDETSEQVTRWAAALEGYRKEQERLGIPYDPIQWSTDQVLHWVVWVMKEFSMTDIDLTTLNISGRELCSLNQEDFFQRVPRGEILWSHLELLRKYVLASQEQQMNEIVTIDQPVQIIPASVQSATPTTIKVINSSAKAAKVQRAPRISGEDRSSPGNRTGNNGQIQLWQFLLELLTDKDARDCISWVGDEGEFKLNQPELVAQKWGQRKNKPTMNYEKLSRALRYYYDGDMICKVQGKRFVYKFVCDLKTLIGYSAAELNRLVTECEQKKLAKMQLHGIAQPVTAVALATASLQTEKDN
How it was run: as §1

[4] = target: T4, ERG (Homo sapiens, UniProt P11308 1-479); settings: protein: recombinant; tags: N-terminal GST; dsDNA, one strand shown
T4 sequence: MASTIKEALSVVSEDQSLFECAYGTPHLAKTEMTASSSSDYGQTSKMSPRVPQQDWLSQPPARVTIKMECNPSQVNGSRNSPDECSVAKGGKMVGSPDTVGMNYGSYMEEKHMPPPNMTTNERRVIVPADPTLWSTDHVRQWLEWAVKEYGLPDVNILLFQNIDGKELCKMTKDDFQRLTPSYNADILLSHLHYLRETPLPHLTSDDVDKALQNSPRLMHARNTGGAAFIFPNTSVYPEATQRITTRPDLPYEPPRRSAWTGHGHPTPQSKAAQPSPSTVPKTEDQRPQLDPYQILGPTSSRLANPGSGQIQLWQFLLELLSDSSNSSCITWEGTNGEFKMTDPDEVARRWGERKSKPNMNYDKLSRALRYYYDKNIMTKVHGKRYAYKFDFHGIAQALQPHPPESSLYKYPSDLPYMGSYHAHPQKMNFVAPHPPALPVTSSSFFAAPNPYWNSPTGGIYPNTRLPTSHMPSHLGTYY
How it was run: as §1

[5] = target: ELF1 (Homo sapiens, UniProt P32519 1-619); settings: protein: recombinant; tags: N-terminal GST; dsDNA, one strand shown
How it was run: as §1

[6] = target: T5, EHF (Homo sapiens, UniProt Q9NZC4 1-300); settings: protein: recombinant; tags: N-terminal GST; dsDNA, one strand shown
T5 sequence: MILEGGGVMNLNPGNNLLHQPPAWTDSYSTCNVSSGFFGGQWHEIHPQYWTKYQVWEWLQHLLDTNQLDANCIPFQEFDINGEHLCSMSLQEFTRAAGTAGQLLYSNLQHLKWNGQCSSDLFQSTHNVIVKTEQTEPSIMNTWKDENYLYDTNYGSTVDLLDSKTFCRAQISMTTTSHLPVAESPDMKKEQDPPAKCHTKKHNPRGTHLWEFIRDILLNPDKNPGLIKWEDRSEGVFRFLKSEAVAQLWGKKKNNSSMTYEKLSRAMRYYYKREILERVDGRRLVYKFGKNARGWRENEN
How it was run: as §1

[7] = target: SPI1 (Homo sapiens, UniProt P17947 1-270); settings: protein: recombinant; tags: N-terminal GST; dsDNA, one strand shown
How it was run: as §1

[8] = target: SPIB (Homo sapiens, UniProt Q01892 1-262); settings: protein: recombinant; tags: N-terminal GST; dsDNA, one strand shown
How it was run: as §1

[9] = target: T6, ELK3 (Homo sapiens, UniProt P41970 1-407); settings: protein: recombinant; tags: N-terminal GST; dsDNA, one strand shown
T6 sequence: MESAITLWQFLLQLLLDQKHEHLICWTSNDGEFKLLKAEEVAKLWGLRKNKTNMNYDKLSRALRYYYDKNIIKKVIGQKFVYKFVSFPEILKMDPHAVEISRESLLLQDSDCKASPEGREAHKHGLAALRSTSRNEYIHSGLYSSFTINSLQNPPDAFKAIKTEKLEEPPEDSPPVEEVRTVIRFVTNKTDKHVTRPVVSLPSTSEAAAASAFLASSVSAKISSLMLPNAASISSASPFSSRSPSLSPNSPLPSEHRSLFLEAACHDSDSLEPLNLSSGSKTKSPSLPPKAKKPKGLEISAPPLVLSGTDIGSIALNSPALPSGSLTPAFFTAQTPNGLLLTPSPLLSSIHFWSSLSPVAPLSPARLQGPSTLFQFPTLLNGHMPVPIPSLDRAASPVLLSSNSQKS
How it was run: as §1

[10] = target: T7, FEV (Homo sapiens, UniProt Q99581 1-238); settings: protein: recombinant; tags: N-terminal GST; dsDNA, one strand shown
T7 sequence: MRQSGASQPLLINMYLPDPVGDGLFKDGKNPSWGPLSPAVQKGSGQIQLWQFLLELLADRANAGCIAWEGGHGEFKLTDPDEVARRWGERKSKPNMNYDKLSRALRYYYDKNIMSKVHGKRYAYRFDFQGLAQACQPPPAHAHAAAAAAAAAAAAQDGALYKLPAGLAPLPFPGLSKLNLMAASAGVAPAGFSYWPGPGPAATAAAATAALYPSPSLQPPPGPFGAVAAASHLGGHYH
How it was run: as §1

[11] = target: ETV5 (Homo sapiens, UniProt P41161 1-510); settings: protein: recombinant; tags: N-terminal GST; dsDNA, one strand shown
How it was run: as §1

[12] = target: HSF1 (Homo sapiens, UniProt Q00613 1-529); settings: protein: recombinant; tags: N-terminal GST; chain copies: 3; dsDNA, one strand shown
How it was run: as §1

[13] = target: T8, SPIC (Homo sapiens, UniProt Q8N5J4 1-248); settings: protein: recombinant; tags: N-terminal GST; dsDNA, one strand shown
T8 sequence: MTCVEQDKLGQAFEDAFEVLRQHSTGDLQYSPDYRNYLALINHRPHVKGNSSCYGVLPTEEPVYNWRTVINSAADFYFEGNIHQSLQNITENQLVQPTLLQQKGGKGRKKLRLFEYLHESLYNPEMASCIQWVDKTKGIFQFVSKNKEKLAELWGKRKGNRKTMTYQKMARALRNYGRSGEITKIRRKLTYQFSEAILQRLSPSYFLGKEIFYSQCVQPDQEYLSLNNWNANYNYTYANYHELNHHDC
How it was run: as §1

[14] = target: ELF4 (Homo sapiens, UniProt Q99607 1-663); settings: protein: recombinant; tags: N-terminal GST; dsDNA, one strand shown
How it was run: as §1

[15] = target: T9, ELK4 (Homo sapiens, UniProt P28324-2 1-405); settings: protein: recombinant; tags: N-terminal GST; dsDNA, one strand shown
T9 sequence: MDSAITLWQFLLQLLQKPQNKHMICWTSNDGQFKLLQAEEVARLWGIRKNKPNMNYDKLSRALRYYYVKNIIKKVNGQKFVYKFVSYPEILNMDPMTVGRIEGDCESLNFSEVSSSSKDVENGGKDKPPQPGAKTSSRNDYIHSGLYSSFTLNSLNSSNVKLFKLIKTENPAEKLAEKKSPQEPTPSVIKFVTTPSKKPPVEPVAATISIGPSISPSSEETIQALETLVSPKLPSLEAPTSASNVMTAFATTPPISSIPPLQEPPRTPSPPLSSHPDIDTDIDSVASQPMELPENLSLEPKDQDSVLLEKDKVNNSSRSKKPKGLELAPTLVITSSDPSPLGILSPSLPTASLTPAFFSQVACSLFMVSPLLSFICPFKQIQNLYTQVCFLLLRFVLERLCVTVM
How it was run: as §1

[16] = target: T10, ETV2 (Homo sapiens, UniProt O00321 1-342); settings: protein: recombinant; tags: N-terminal GST; dsDNA, one strand shown
T10 sequence: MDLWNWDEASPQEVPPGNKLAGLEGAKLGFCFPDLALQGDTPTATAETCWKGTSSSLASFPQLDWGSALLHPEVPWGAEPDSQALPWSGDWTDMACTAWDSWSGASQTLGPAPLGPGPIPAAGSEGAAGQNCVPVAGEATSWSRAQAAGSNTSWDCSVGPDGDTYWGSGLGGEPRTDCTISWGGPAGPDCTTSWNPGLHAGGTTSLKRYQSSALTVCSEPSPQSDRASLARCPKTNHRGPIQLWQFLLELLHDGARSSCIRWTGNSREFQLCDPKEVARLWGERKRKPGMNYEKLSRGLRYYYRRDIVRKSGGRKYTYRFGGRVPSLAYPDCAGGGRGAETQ
How it was run: as §1

[17] = target: T11, ELF3 (Homo sapiens, UniProt P78545 1-371); settings: protein: recombinant; tags: N-terminal GST; dsDNA, one strand shown
T11 sequence: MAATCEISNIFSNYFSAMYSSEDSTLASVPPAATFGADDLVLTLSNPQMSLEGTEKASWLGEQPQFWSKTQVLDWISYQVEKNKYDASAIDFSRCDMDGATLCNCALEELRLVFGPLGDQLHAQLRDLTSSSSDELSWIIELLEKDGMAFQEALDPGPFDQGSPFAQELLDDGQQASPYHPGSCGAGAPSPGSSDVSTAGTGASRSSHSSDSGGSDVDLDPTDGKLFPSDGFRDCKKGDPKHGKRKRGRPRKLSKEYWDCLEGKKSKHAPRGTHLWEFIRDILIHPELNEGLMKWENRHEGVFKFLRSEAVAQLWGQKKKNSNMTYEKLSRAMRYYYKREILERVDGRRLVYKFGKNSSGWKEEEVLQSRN
How it was run: as §1

[18] = target: CRX (Homo sapiens, UniProt O43186 1-299); settings: protein: recombinant; tags: N-terminal GST; dsDNA, one strand shown
How it was run: as §1

[19] = target: ETV1 (Homo sapiens, UniProt P50549 1-477); settings: protein: recombinant; tags: N-terminal GST; dsDNA, one strand shown
How it was run: as §1

Chain of ELF4 (Q99607 whole entry): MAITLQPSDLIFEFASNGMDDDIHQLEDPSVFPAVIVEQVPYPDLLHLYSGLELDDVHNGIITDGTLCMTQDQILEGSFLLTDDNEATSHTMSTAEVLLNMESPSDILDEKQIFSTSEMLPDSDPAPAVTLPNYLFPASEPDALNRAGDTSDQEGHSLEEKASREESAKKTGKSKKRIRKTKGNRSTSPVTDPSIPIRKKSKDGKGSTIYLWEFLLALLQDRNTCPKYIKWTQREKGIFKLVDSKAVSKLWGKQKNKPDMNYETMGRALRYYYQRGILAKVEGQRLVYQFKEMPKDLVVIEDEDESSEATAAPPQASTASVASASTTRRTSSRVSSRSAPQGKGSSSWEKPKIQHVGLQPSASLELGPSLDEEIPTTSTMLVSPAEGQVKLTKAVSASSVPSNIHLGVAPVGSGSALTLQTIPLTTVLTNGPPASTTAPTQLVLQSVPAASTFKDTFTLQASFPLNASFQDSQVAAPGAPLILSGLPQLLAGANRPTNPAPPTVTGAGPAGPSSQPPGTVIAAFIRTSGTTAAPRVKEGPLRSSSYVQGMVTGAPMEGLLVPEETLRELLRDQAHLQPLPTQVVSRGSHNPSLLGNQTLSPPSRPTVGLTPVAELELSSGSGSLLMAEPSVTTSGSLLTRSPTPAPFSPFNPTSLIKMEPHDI
Chain of ETV1 (P50549 whole entry): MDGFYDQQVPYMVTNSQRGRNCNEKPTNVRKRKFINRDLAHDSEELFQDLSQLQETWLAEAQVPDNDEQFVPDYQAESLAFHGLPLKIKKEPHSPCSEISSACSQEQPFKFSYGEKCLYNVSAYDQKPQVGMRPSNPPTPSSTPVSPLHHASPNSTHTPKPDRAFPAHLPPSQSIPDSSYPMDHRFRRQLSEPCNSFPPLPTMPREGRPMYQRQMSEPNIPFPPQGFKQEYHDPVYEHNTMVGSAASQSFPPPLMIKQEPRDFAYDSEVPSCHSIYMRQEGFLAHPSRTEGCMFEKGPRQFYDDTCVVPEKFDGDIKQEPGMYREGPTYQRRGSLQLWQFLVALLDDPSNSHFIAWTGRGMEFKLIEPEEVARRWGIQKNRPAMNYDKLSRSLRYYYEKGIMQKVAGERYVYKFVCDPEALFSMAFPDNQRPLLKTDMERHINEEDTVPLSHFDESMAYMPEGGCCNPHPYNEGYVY
Chain of HSF1 (Q00613 whole entry): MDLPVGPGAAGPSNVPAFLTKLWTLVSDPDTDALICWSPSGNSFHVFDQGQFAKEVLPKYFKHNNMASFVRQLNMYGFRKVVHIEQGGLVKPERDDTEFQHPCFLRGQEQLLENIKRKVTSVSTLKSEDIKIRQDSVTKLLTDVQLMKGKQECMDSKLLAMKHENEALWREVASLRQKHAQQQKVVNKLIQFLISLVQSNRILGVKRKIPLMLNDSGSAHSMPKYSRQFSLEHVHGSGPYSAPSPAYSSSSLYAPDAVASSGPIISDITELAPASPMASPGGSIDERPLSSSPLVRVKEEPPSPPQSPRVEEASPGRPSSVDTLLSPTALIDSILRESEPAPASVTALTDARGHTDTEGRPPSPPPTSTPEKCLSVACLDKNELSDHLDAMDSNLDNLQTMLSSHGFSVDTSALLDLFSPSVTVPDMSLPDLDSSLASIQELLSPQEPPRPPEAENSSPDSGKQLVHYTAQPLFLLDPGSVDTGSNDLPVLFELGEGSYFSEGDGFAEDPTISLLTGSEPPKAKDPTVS
Chain of ELF1 (P32519 whole entry): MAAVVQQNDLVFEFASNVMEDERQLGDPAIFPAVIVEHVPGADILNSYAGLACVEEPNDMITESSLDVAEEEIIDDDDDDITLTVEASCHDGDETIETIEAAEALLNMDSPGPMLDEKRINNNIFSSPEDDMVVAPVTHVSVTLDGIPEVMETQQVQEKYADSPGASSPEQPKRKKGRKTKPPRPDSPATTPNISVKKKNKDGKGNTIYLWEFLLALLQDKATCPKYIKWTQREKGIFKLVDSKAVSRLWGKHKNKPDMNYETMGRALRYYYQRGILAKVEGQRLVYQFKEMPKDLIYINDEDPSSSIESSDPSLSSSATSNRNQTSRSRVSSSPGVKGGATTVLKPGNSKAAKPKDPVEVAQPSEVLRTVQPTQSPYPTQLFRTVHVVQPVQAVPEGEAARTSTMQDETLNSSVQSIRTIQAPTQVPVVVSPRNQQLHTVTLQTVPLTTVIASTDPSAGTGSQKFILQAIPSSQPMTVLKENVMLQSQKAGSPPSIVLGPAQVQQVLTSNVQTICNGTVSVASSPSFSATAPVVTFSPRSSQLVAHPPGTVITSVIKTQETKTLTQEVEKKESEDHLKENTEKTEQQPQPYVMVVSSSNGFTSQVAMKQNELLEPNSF
Chain of ETV5 (P41161 whole entry): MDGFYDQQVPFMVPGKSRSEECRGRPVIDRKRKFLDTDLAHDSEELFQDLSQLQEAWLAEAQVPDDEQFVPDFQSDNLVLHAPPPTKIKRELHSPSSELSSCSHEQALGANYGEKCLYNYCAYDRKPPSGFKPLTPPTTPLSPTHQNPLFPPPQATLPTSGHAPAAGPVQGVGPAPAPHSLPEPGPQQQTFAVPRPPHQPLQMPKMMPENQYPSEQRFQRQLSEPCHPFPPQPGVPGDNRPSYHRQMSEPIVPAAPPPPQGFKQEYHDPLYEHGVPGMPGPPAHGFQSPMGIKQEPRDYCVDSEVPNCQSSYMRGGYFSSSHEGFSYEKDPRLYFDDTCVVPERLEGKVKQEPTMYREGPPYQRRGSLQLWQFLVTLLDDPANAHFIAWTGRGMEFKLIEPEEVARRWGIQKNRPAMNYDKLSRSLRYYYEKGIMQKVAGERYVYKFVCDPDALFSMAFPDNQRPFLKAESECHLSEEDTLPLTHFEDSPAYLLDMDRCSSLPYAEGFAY
Chain of CRX (O43186 whole entry): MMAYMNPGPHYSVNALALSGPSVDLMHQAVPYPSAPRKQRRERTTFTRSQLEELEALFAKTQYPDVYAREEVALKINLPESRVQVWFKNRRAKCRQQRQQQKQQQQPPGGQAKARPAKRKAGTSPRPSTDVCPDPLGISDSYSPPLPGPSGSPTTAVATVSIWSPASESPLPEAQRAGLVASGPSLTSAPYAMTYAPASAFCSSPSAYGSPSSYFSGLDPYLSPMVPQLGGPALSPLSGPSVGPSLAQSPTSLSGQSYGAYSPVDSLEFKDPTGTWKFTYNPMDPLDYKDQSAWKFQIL
Chain of SPIB (Q01892 whole entry): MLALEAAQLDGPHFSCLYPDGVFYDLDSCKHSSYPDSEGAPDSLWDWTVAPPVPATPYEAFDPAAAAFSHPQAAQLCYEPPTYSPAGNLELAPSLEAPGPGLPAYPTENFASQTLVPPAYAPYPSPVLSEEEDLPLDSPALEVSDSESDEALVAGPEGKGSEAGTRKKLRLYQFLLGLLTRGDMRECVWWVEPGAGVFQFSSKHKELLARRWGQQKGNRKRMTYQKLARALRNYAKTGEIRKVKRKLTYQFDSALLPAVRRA

## GTTCGA
[1]
  binding signal: 1.13 fold enrichment (6-mer frequency, TF over GST control)
[2]
  binding signal: 1.12 fold enrichment (6-mer frequency, TF over GST control)
[3]
  binding signal: 1.17 fold enrichment (6-mer frequency, TF over GST control)
[4]
  binding signal: 1.07 fold enrichment (6-mer frequency, TF over GST control)
[5]
  binding signal: 1.08 fold enrichment (6-mer frequency, TF over GST control)
[6]
  binding signal: 1.14 fold enrichment (6-mer frequency, TF over GST control)
[7]
  binding signal: 1.04 fold enrichment (6-mer frequency, TF over GST control)
[8]
  binding signal: 1.05 fold enrichment (6-mer frequency, TF over GST control)
[9]
  binding signal: 1.15 fold enrichment (6-mer frequency, TF over GST control)
[10]
  binding signal: 1.02 fold enrichment (6-mer frequency, TF over GST control)
[11]
  binding signal: 1.07 fold enrichment (6-mer frequency, TF over GST control)
[12]
  binding signal: 1.9 fold enrichment (6-mer frequency, TF over GST control)
[13]
  binding signal: 1.15 fold enrichment (6-mer frequency, TF over GST control)
[14]
  binding signal: 1.12 fold enrichment (6-mer frequency, TF over GST control)
[15]
  binding signal: 1.07 fold enrichment (6-mer frequency, TF over GST control)
[16]
  binding signal: 1 fold enrichment (6-mer frequency, TF over GST control)
[17]
  binding signal: 1.13 fold enrichment (6-mer frequency, TF over GST control)
[18]
  binding signal: 1.11 fold enrichment (6-mer frequency, TF over GST control)
[19]
  binding signal: 1.08 fold enrichment (6-mer frequency, TF over GST control)
